Measurements as given in PubChem BioAssay.
The source made the active and inactive calls.

Assays:
[1] = E. coli DRC41 culture turbidity changes, primary screen, E. coli filamentation inducer project, strain DRC41, OD650, 48 h (AID 1152);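 also: E. coli MC1000 strain DRC41 lacking acrAB efflux pump and sulA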; conditions: E. coli DRC41 (acrAB sulA), higher = more signal, called active from +8 up or from −8 down
[2] = small-molecule binders of probe aLefty1, primary screen, biochemical, small-molecule microarray, 635/667 nm fluorescence (AID 1153); conditions: higher = more signal;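 also: score merges spot fluorescence with signal-to-noise ratio from the scanned slide images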
[3] = PSAC antagonists in infected red cells, primary screen, cell-based, P. falciparum Indochina, OD700, 1 h (AID 1154); conditions: P. falciparum Indochina infected RBC osmotic lysis, higher = more signal, called active from +8 up or from −8 down
[4] = PSAC antagonists in infected red cells, primary screen, cell-based, P. falciparum Indochina, OD700, 2 h (AID 1155);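 also: lysis reports solute entry through the parasite surface anion channel PSAC; channel blockers reduce lysis of infected cells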; conditions: P. falciparum Indochina infected erythrocytes, osmotic lysis OD700; higher = more signal, called active from +8 up or from −8 down
[5] = osmotic lysis modulators in infected erythrocytes, primary screen, PSAC antagonist project, cell-based, P. falciparum Indochina, OD700, 3 h (AID 1156); conditions: higher = more signal, called active from +8 up or from −8 down
[6] = PSAC antagonists in infected red cells, primary screen, cell-based, P. falciparum Indochina, OD700, 18 h (AID 1157); conditions: P. falciparum Indochina infected erythrocytes, osmotic lysis OD700, 18 h; higher = more signal, called active from +8 up or from −8 down
[7] = modulators of S6 phosphorylation in cells, primary screen, cell-based, A549, cytoblot, luminescence, serum-stimulated (AID 1158); conditions: A549 phospho-S6 cytoblot, 5 h, higher = more signal;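 also: serum-stimulated A549 lung adenocarcinoma cells; signal is phosphorylated S6 detected by cytoblot immunostaining with HRP secondary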
[8] = target: NADPH oxidase 2 (Homo sapiens) (UniProt P04839); assay: NOX2-dependent H2O2 signal modulators, primary screen, NOX inhibitor project, cell-based, HEK293-NOX2, PMA-stimulated, Amplex Red fluorescence (AID 1159); conditions: 45 min, higher = more signal, called active from +8 up or from −8 down; also: test concentration not given here
Sequence of NADPH oxidase 2 (Homo sapiens) (P04839 whole entry, looked up): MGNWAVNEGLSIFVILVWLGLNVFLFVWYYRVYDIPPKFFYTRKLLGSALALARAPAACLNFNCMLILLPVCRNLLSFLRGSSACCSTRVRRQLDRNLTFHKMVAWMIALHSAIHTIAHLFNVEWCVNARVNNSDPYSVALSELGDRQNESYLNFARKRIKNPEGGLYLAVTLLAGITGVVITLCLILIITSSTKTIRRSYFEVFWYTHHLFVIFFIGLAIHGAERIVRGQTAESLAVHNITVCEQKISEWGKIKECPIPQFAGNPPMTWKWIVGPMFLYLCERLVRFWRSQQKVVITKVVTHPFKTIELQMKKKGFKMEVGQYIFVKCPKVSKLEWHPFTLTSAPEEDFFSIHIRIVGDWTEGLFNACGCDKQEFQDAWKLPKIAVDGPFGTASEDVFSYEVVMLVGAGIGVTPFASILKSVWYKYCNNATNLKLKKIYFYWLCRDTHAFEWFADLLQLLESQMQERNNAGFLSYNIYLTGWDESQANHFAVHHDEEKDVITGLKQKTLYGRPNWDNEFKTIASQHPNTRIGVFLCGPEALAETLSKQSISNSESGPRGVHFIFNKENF

[9] = target: NADPH oxidase 4 (Homo sapiens) (UniProt Q9NPH5); assay: NOX4-dependent H2O2 signal modulators, primary screen, NOX inhibitor project, cell-based, HEK293-NOX4, tetracycline-induced, Amplex Red fluorescence (AID 1160); conditions: 45 min, higher = more signal, called active from +8 up or from −8 down
Sequence of NADPH oxidase 4 (Homo sapiens) (Q9NPH5 whole entry, looked up): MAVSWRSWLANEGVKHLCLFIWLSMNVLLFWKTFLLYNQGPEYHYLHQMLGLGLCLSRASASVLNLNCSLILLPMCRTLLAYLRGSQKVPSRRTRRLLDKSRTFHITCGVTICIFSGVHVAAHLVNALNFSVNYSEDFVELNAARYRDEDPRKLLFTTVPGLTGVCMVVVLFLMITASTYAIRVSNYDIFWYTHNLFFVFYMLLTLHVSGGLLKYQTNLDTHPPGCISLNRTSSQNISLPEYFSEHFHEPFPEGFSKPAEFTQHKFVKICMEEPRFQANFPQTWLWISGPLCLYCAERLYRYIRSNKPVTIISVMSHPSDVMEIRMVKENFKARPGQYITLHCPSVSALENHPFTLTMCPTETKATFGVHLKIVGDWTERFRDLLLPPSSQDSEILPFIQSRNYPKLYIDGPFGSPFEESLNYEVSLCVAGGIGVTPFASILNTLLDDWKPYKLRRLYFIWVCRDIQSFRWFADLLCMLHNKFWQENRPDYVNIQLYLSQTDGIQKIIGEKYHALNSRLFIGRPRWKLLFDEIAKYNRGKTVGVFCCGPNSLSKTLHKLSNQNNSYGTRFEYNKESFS

[10] = target: NADPH oxidase 5 (Homo sapiens) (UniProt Q96PH1); assay: NOX5-dependent H2O2 signal modulators, primary screen, NOX inhibitor project, cell-based, HEK293-NOX5, Amplex Red fluorescence (AID 1161); conditions: HEK293-NOX5, ionomycin, 45 min, higher = more signal
Sequence of NADPH oxidase 5 (Homo sapiens) (Q96PH1 whole entry, looked up): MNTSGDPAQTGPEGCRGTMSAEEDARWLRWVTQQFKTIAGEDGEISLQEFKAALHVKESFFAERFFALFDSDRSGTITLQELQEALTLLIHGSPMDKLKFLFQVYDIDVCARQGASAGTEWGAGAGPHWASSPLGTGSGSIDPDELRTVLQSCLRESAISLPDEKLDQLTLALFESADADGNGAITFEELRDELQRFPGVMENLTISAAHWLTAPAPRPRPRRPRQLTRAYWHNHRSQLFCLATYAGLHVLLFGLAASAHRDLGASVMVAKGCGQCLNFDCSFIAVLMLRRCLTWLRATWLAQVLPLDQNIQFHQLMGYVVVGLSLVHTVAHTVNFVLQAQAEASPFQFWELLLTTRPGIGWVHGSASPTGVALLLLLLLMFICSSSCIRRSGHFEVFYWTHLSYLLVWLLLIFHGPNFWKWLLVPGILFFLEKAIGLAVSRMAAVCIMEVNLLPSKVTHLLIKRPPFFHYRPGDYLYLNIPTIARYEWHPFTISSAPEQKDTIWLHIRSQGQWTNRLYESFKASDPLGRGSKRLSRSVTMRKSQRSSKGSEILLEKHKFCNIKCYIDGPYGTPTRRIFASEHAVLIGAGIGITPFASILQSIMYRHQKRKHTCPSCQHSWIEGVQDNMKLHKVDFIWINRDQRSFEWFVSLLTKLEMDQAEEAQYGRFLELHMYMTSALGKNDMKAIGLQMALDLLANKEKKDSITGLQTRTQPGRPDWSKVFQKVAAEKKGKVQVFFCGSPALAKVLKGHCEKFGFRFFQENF

[11] = A549 cell viability effects, profiling panel, calcein-AM fluorescence, 48 h, basal (AID 1162); conditions: higher = more signal; also: test concentration not given here
[12] = adipocyte viability effects, profiling panel, cell-based, 3T3-L1 adipocytes, calcein-AM fluorescence, 48 h, basal (AID 1163); conditions: 3T3-L1 adipocytes viability, higher = more signal; also: test concentration not given here
[13] = HepG2 cell viability effects, profiling panel, calcein-AM fluorescence, 48 h, basal (AID 1164); conditions: higher = more signal; also: test concentration not given here
[14] = MM1S cell viability effects, profiling panel, calcein-AM fluorescence, 48 h, basal (AID 1165); conditions: higher = more signal;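 also: viability of MM1S multiple myeloma cells under basal unstimulated conditions; test concentration not given here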
[15] = basal RPMI8226 viability, no added stimulus, profiling panel, cell-based, calcein-AM fluorescence, 48 h, PK04 Diversity Set (AID 1166); conditions: RPMI8226 myeloma viability, higher = more signal;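 also: cells grown under basal conditions without added stimulus; test concentration not given here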
[16] = basal HepG2 mitochondrial membrane potential changes, profiling panel, cell-based, JC-1 fluorescence, 24 h, 100 nL compound (AID 1167); conditions: higher = more signal; also: test concentration not given here
[17] = basal 3T3-L1 adipocyte mitochondrial potential changes, profiling panel, cell-based, JC-1 fluorescence, 3T3-L1 adipocytes, 24 h, 100 nL compound (AID 1168); conditions: JC-1 mitochondrial fluorescence, higher = more signal, called active from +8 up or from −8 down; also: test concentration not given here
[18] = basal RPMI8226 mitochondrial membrane potential changes, profiling panel, cell-based, JC-1 fluorescence, 24 h, 100 nL compound (AID 1169); conditions: RPMI8226 myeloma, JC-1 mitochondrial potential fluorescence, higher = more signal; also: test concentration not given here
[19] = basal MM1S mitochondrial membrane potential changes, profiling panel, cell-based, JC-1 fluorescence, 24 h, 100 nL compound (AID 1170); conditions: higher = more signal; also: test concentration not given here
[20] = A549 lung cancer cell viability effects, profiling panel, resazurin fluorescence, 24 h, PK04 Diversity Set (AID 1171); conditions: higher = more signal, called active from +8 up or from −8 down; also: test concentration not given here

Compound	z-score [1]	composite z-score [2]	z-score [3]	z-score [4]	z-score [5]	z-score [6]	z-score [7]	z-score [8]	z-score [9]	z-score [10]	z-score [11]	z-score [12]	z-score [13]	z-score [14]	z-score [15]	z-score [16]	z-score [17]	z-score [18]	z-score [19]	z-score [20]
C=CC[C@]1(C(=O)NCC(O)CO)N=C(c2ccc(OCCCO)cc2)O[C@H]1c1ccccc1CN=[N+]=[N-] (stereo not given in full)	0.0715 (inactive)	0.104	15.7 (active)	1.44 (inactive)	4.83 (inactive)	0.839 (inactive)	-0.99	0.871 (inactive)	0.0808 (inactive)	-0.704	0.444	-0.0459	1.31	-0.22	-0.365	1.28	-0.451 (inactive)	-0.427	-0.825	-0.389 (inactive)
C=CCC(OC(C)=O)[C@@H]1[C@@H](N(Cc2ccc(-c3ccccc3)cc2)C(=O)Cc2ccc(OC)cc2)c2cc(OCCCO)ccc2N1C(=O)c1ccc2ccccc2c1 (stereo not given in full)	-0.894 (inactive)	-0.529	1.23 (inactive)	0.384 (inactive)	-0.247 (inactive)	0.41 (inactive)	-0.111	-0.48 (inactive)	0.832 (inactive)	0.808	-0.186	0.407	-0.437	-1.12	-0.807	1.87	-0.81 (inactive)	1.08	0.383	-0.0027 (inactive)
COC(=O)c1ccc(OC)c(/C=C\CC(OC(=O)c2ccncc2)c2ccccc2)c1 (stereo not given)	2.32 (inactive)	-0.206	20.4 (active)	3.1 (inactive)	0.543 (inactive)	-1.02 (inactive)	1.93	-0.552 (inactive)	0.529 (inactive)	-0.408	1.46	-0.347	1.04	-1.64	-1.5	0.615	0.202 (inactive)	-0.177	0.148	0.271 (inactive)
CC(C)c1ccc(NN2C(C(O)c3ccccc3)C=CC3C(=O)N(c4ccccc4)C(=O)C32)cc1 (stereo not given)	0.2 (inactive)	0.395	4.51 (inactive)	1.97 (inactive)	0.506 (inactive)	1.42 (inactive)	-0.396	-0.365 (inactive)	-2.49 (inactive)	-2.48	1.53	-1.6	1.22	-0.168	0.159	-1.13	0.821 (inactive)	-0.197	-0.906	0.235 (inactive)
CC(=O)NCCCC[C@@H]1NC(=O)[C@H]2C[C@@H](C(=O)O)[C@@H](c3cccc(OCCO)c3)N2C1=O	-0.442 (inactive)	0.189	1.15 (inactive)	0.821 (inactive)	-1.42 (inactive)	0.253 (inactive)	0.435	0.956 (inactive)	0.197 (inactive)	-0.0358	-0.103	-0.349	0.276	0.34	0.928	0.0103	-0.55 (inactive)	-0.809	-0.401	0.354 (inactive)
C=CCOC(=O)[C@H]1[C@@H]2C(=O)O[C@@H](c3ccccc3)[C@@H](c3ccccc3)N2[C@@H](c2ccc(OCCOC(=O)[C@@H]3C[C@@H]4C(=O)N[C@@H](Cc5ccccc5)C(=O)N4[C@@H]3c3ccc(O)cc3)cc2)[C@]12C(=O)Nc1ccc(I)cc12	-0.402 (inactive)	0.861	4.04 (inactive)	2.18 (inactive)	2.04 (inactive)	1.38 (inactive)	-0.674	0.972 (inactive)	-1.15 (inactive)	0.885	-1.29	-0.28	0.561	-0.325	-0.561	-2.14	0.687 (inactive)	-0.398	-1.03	-0.454 (inactive)
CC(C)Cc1ccc(CN2CC[C@@H](NC(=O)c3ccccc3)C2)cc1	-0.55 (inactive)	-0.147	1.57 (inactive)	1.11 (inactive)	1.23 (inactive)	0.33 (inactive)	0.0681	-0.29 (inactive)	-0.413 (inactive)	-2.41	0.0665	-0.418	-0.179	-3.15	-2.77	-0.251	0.343 (inactive)	-0.442	-1.38	0.247 (inactive)
CC1C2C(CCCO)=CC(C3C(=O)N(C)C(=O)C23)N1Cc1cccc(OC(F)(F)F)c1 (stereo not given)	0.337 (inactive)	-0.0083	1.38 (inactive)	0.938 (inactive)	1.07 (inactive)	0.528 (inactive)	1.04	0.733 (inactive)	-0.702 (inactive)	0.455	-0.45	0.924	-0.399	-0.83	-0.423	0.779	0.0323 (inactive)	0.258	0.675	-0.791 (inactive)
COC(=O)[C@@]1(Cc2ccc(F)cc2)[C@H]2c3cc(C(=O)N4CCCC4)n(C[C@H](O)CO)c3C[C@H]2CN1C(=O)c1ccccc1	-1.62 (inactive)	0.873	1.41 (inactive)	0.542 (inactive)	0.396 (inactive)	0.668 (inactive)	-0.0929	0.709 (inactive)	-0.364 (inactive)	-2.49	-1.21	0.24	-0.674	-0.26	-1.07	-0.438	-1.11 (inactive)	-0.663	-0.371	0.467 (inactive)
COc1ccc(C(O)C2C=CC3C(=O)N(c4ccccc4)C(=O)C3N2Nc2ccccc2F)c2ccccc12 (stereo not given)	-0.462 (inactive)	1.16	3.82 (inactive)	1.71 (inactive)	0.419 (inactive)	1.05 (inactive)	-0.593	-0.232 (inactive)	-1.7 (inactive)	-2.13	0.23	-0.229	-0.737	-1.91	-1.61	-1.78	0.385 (inactive)	-0.172	-0.754	0.473 (inactive)
C=CCNC(=O)[C@@H]1[C@H]2C(=O)O[C@H](c3ccccc3)[C@H](c3ccccc3)N2[C@H](c2ccc(OCCO)cc2)[C@@]12C(=O)Nc1ccc(C#CCNC(N)=O)cc12	-0.582 (inactive)	0.124	2.55 (inactive)	0.268 (inactive)	0.422 (inactive)	-0.0239 (inactive)	0.386	1.88 (inactive)	1.2 (inactive)	-0.268	-0.842	0.274	-0.397	0.0041	0.155	-0.921	-0.962 (inactive)	0.672	1.23	0.36 (inactive)
CC(C)C[C@@H]1NC(=O)[C@H]2C[C@@H](C(=O)O)[C@@H](c3cccc(OCCO)c3)N2C1=O	0.441 (inactive)	0.0794	6.12 (inactive)	1.34 (inactive)	-2.36 (inactive)	0.595 (inactive)	0.793	-0.911 (inactive)	-0.69 (inactive)	-0.0644	-0.218	-0.234	-0.072	-1.36	-0.0757	0.664	-0.115 (inactive)	-0.0946	-0.449	0.668 (inactive)
C=C[C@H](OC)[C@@H](O)c1ccc(OC)c(O)c1	0.169 (inactive)	-0.169	-0.258 (inactive)	0.352 (inactive)	-0.658 (inactive)	0.207 (inactive)	-0.425	-2.15 (inactive)	-0.986 (inactive)	-0.556	-0.107	-0.678	1.69	-0.166	-0.991	1.26	0.503 (inactive)	0.5	0.443	-0.112 (inactive)
COc1ccc([Si](C)(C)[C@@H]2[C@@H](CC(=O)N(CCO)Cc3ccccc3)O[C@]3(C(=O)N(Cc4cccc(I)c4)c4ccccc43)[C@H]2C)cc1	-0.307 (inactive)	0.0464	4.63 (inactive)	1.5 (inactive)	-0.0382 (inactive)	1.14 (inactive)	0.32	-0.953 (inactive)	1.19 (inactive)	1.43	-1.09	1.05	-1.59	-2.55	-4.25	0.198	1.5 (inactive)	-1.2	-1.68	-2.97 (inactive)
O=C1O[C@H](c2ccccc2)[C@H](c2ccccc2)N2[C@H]1[C@@H](C(=O)O)[C@]1(C(=O)Nc3ccc(C#CC4(O)CCCCCC4)cc31)[C@H]2c1ccccc1OCCO	0.782 (inactive)	0.708	-2.1 (inactive)	-0.922 (inactive)	-14.7 (active)	-0.743 (inactive)	0.364	2.49 (inactive)	-1.56 (inactive)	-1.32	0.631	0.0596	-0.0165	-3.38	-4.15	-2.61	-0.521 (inactive)	-0.911	-0.681	0.95 (inactive)
CCOC(=O)C1=CCC(c2cccn2C(=O)OC(C)(C)C)N(S(=O)(=O)c2ccc(C)cc2)C1 (stereo not given)	-0.258 (inactive)	0.245	7.3 (inactive)	1.26 (inactive)	0.312 (inactive)	0.486 (inactive)	-0.0414	-0.035 (inactive)	0.754 (inactive)	0.499	-0.982	-0.838	-0.168	-3.2	-3.67	2.22	0.066 (inactive)	-1.11	-2.93	-0.373 (inactive)
[N-]=[N+]=Nc1ccccc1C[C@]1(C(N)=O)COC(c2ccc(OCCCO)cc2)=N1	-0.142 (inactive)	0.146	24.7 (active)	9.16 (active)	1.56 (inactive)	0.0294 (inactive)	1.84	-2.14 (inactive)	-1.48 (inactive)	-2.48	-0.193	0.936	0.0027	-0.286	-0.334	0.253	-0.298 (inactive)	-0.964	-0.942	0.246 (inactive)
Cc1ccc(S(=O)(=O)N2[C@@H](c3ccccc3)C(C(=O)O)=C[C@H]2C(C)(C)C)cc1	-0.576 (inactive)	-0.0318	0.386 (inactive)	0.0156 (inactive)	0.136 (inactive)	0.61 (inactive)	-0.222	0.384 (inactive)	-0.539 (inactive)	-0.36	-0.756	-0.625	-0.558	0.611	-0.711	-0.747	-0.465 (inactive)	-0.369	-0.953	-1.11 (inactive)
